High-throughput results: PubChem BioAssay, National Center for Advancing Translational Sciences (NCATS)
A selection: hits, their analogues and other compounds. The true share with any hit is near 19%.
Cycloheximide cs = counter-screen for Shiga toxin inhibitors: cycloheximide protein synthesis inhibition | AID 2314 | 300,000 compounds, 12% hits | max response, % | cell reporter, cycloheximide protein synthesis inhibition counterscreen; in the data active means max response mostly above about 13%, no sharp cut-off; inactive means mostly below about 14%; further: read at 38.3 µM for the half of the compounds with a filed dose; 0% is about no effect
Pf growth 96h = P. falciparum growth inhibition at 96 hour, primary screen for plastid delayed-death inhibitors; P. falciparum luciferase reporter growth, 96 h; Potency, µM (highest dose often 28.7 µM), inactives show at the top dose activity change, negative = inhibition, most hits filed as inhibitors; 320,000 compounds, 6.9% hits; AID 504834; further: potency means the concentration at half of the fitted maximal effect; on the % scale 0 is the no-effect control and ±100 the full control effect
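Plates of compound plus infected erythrocytes (2% hematocrit, 0.05% parasitemia final) incubate 96 hours, 37 C, 5% CO2. Detection reagent added; reduced luminescence from the parasites' luciferase reporter flags inhibition.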
Pf growth 48h = inhibits P. falciparum growth in the first generation, 48 h. P. falciparum luciferase growth in erythrocytes, 48 h. Potency, µM (titrated, usually from 28.7 µM), for the others: at the top dose activity change, negative = inhibition, usual class: inhibitors. 310,000 compounds, 5.9% hits. AID 504832; further: potency means the concentration at half of the fitted maximal effect; on the % scale 0 is the no-effect control and ±100 the full control effect
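Erythrocytes infected with P. falciparum carrying an integrated firefly luciferase reporter (2% hematocrit, 0.1% parasitemia final) were exposed to compounds in RPMI 1640 with 0.5% Albumax at 37 C, 5% CO2. Growth inhibition was scored as reduced luminescence.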
AMA1-RON2 inh = AMA1-RON2 (P. falciparum) interaction inhibition; AlphaScreen AMA1-biotinylated RON2 peptide binding; Potency, µM (titrated, usually from 58.2 µM), for inactives: top-dose activity change, negative = inhibition, actives largely listed as inhibitors; 360,000 compounds, 0.2% hits;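 further: potency means the concentration at half of the fitted maximal effect; 0% = vehicle wells and -100% = peptide control; nearly all actives have a fitted effect of over 45% in size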
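AMA1 (3D7) with his tag at 25 nM final met compounds first, then biotinylated RON2 peptide at 25 nM; detection used donor plus acceptor beads, 10 µg/mL apiece, read by AlphaScreen after 30 min at room temperature.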
SARS PLpro yeast = inhibitors of SARS-CoV papain-like protease in yeast; 330,000 compounds, 0.19% hits; Potency, µM (titrated, usually from 32.9 µM), without a hit: at the highest dose activity, positive = growth rescue, most hits filed as activators; S. cerevisiae expressing SARS-CoV PLpro, growth rescue; calls by dose curve; further: potency means the concentration at half of the fitted maximal effect; 0% is about no effect; nearly all actives have a fitted effect of over 55% in size
Shiga inhibitor = inhibitors of Shiga toxin in Vero cells | Vero cells, Shiga toxin protein synthesis inhibition reporter | 290,000 compounds, 9.2% hits | inhibition, % at 38.7 µM; in the data active means inhibition mostly above about 28%, no sharp cut-off; inactive means mostly below about 43%; further: 0% is about no effect
An asterisk follows results filed as active; ? = inconclusive; nt = not tested or not shown; [ ] = dose if it differs, or a comment. Unless noted, the call rests on the fitted dose curve; in most records, active means well fitted curve in the direction sought with a large enough effect; inconclusive means small, poorly fitted or top-dose-only effect, or another doubt; inactive means no such curve, though single readings can be large; an effect the other way counts as inactive or inconclusive.

SMILES	Cycloheximide cs	Pf growth 96h	Pf growth 48h	AMA1-RON2 inh	SARS PLpro yeast	Shiga inhibitor
Cc1ccc(NC(=O)c2ccccc2-c2ccccc2C(=O)O)cc1	-3.9	-14.0%	-2.5%	4.8%[11.6 µM]	3.7%	-3.6
CN(C)CC/C=C1/c2cc(F)ccc2CSc2ccc(F)cc21	-2.5	?	?	-13.3%	13.3%	-17.8
Cc1ccc(CNC(=O)CCc2ccccc2)cc1	15.2*	28.0%	38.5%	12.3%	0.8%	19.4
CN1CCC(=C2c3ccccc3Sc3ccccc32)CC1	nt	?	4.26µM*	-9.4%	nt	nt
CCOC(=O)c1cnc2ccc(C(=O)OC)cc2c1Nc1ccc2c(c1)OCCO2	-2.5	10.4µM*	?	0.7%	1.0%	-3.3
c1cncc(-c2nc(NCC3CCCO3)c3ccccc3n2)c1 (stereo unspecified)	-4.7	?	?	7.8%	-2.1%	-16.9
CCN1C(=O)[C@H]2[C@@H](c3ccc(-c4ccc(OC)cc4)cc3)N3CCCC[C@@]3(C(=O)OC)[C@H]2C1=O	nt	?	14.7µM*	-12.8%	-4.9%	nt
CSc1ncc(C(=O)Nc2ccccc2)cn1	-2.4	310.7%	32.0%	3.1%	-8.1%	-1.9
CCOc1ccc(NC(=O)N2CCN(Cc3ccc4c(c3)OCO4)CC2)cc1	-2.9	17.6%	-26.2%	-14.2%	-0.6%	-8.0
Cc1c(C(=O)N2CCOCC2)sc(NC(=O)CCl)c1C#N	-3.2	-22.5%	2.08µM*	-4.0%	0.6%	-3.7
CC[C@]1(C(=O)OC)[C@H]2C(=O)N(Cc3ccccc3)C(=O)[C@H]2[C@H]2CN=C(SC)N21	nt	nt	nt	4.3%	0.3%	nt
S=c1[nH]nc(-c2cc(-c3ccco3)[nH]n2)n1-c1ccccc1	-6.1	-4.1%	-1.3%	89.4%	5.3%	-10.8
NC(=O)c1ccc(=O)n(Cc2ccc(Cl)cc2Cl)c1	-1.4	30.4%	-6.7%[0.00184 µM]	-1.9%	1.0%	4.6
CNC[C@@H](O)[C@@H](O)[C@H](O)[C@H](O)CO	nt	-17.9%	-6.7%	nt	nt	nt
Cc1ccccc1CN(C)c1ccc(S(=O)(=O)N2CCN(C)CC2)cn1	nt	20.4%	-10.8%	-7.0%	5.3%	nt
CC(=O)Nc1ccc(NC(=O)COc2c(C)cc(Br)cc2C)cc1	5.3	-8.7%	?	4.0%	0.6%	-19.1
COc1ccc(C(CNC(=O)c2oc3ccc(Br)cc3c2C)N2CCCCC2)cc1 (stereo unspecified)	7.1	-102.9%	?	-2.5%	2.3%	4.6
O=c1cc(CN2CCCCC2)c2c(ccc3ccccc32)o1	nt	nt	nt	7.1%	nt	nt
Cc1cccc(NC(=S)NN(Cc2ccccc2)c2ccccc2)c1C	2.9	4.15µM*	nt	51.2%	-16.7%	11.8
Cc1cc(C)nc(SCc2nc3nc(C)cc(C)n3c2Br)n1	-3.2	1.47µM*	10.4µM*	-4.8%	0.8%	-1.2
CC1(c2ccc(OC(F)F)cc2)NC(=O)N(/N=C/c2c(O)ccc3ccccc23)C1=O (stereo unspecified)	4.6	69.6%	12.5%	3.1%	-32.5%	-2.2
Cc1cccc(OC(C)C(=O)Nc2cc(Cl)ccc2-n2cncn2)c1 (stereo unspecified)	nt	?	4.15µM*	-5.5%	6.3%	nt
CN(C)c1ccc(C(=O)C(=O)c2ccccc2)cc1	48.7*	?	52.4%	-9.8%	-3.4%	66.7*
O=C(CCCN1C(=O)c2ccccc2C1=O)N1CCCCC1	11.5	5.22µM*	25.2%	1.7%	8.2%	27.7
COc1ccc(C(=O)c2c(-c3cccc(C)c3)oc3ccc(N4CCOCC4)cc23)cn1	1.3	?	?	-2.6%	-6.2%	11.7
NC(=O)c1ccc(-c2ncc(-c3ccccc3)o2)cc1	43.6*	?	-70.3%	3.3%	-8.2%	85.3*
CCOC(=O)C(=O)Nc1ccc(S(=O)(=O)Nc2nccc(C)n2)cc1	nt	nt	nt	-0.9%	nt	nt
Cc1cc(C)c2c(N)c(C(=O)NCC3CCCCC3)sc2n1	35.3*	nt	3.8%	6.3%	-6.9%	130.0*
Cn1nc(-c2ccc(Cl)cc2)cc1NC(=O)CSCC(=O)O	-1.0	36.2%	38.2%	17.7%	1.7%	-1.4
CC(=O)N1c2ccc(S(=O)(=O)N3CCCCC3)cc2CC1C(=O)NCc1ccccc1C (stereo unspecified)	-0.8	?	-11.3%	-0.9%	2.4%	13.4
